# Laboratory results reported in PubChem BioAssay (EPA / NIEHS).
# Where “and” joins values, the source holds several entries; their conditions need not be identical. Equal values may be shown once. Inconclusive results are not listed. The source holds several records for some structures; these can differ, active in one and inactive in another. Calls of active or inactive are those of the source. Rule for the calls: active = hit-call score of the fitted dose curve at least 0.9, where 1 is the maximum; inconclusive = response in the unintended direction; inactive = score below 0.9.
# Experiments:
# [1] = molecular target: Luciferin 4-monooxygenase (Photinus pyralis) (UniProt P08659); assay: CCTE_Simmons_QuantiLum_inhib_2: CCTE's Firefly Luciferase Inhibition Assay, Simmons Lab (AID 2283767)
# Summary of the method: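 Counter-screen for nonspecific enzyme inhibition: purified firefly luciferase incubated 30 min at 37C with chemicals up to 87.5 uM final, then luminescence measured after luciferin/dATP injection; activity fitted against DMSO baseline.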
# [2] = ACEA_AR_agonist_AUC_viability: ACEA Biosciences xCELLigence Real-Time Cell Analysis on Androgen Receptor Agonism for Viability (AID 2283775);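 for AC50: viability read 80 hours after compound addition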
# Summary of the method: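 Read-out is area under the impedance curve at 80 h post-dose in 22Rv1 cells, with DMSO as baseline and signal loss taken as reduced viability. Compounds ran in duplicate from 100 uM final.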
# [3] = ACEA_AR_antagonist_AUC_viability: ACEA Biosciences xCELLigence Real-Time Cell Analysis on Androgen Receptor Antagonism for Viability (AID 2283776);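 note: 22Rv1 human prostate cancer cells growing on impedance electrode plates; area under impedance growth curve at 80 h after dosing as viability; hits lower the growth signal relative to DMSO meaning cytotoxicity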
# Summary of the method: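 Real-time electrical impedance tracks 22Rv1 proliferation after continuous compound exposure (top 100 uM final, 1:4 steps, 8 concentrations). The 80 h area-under-curve serves as the cytotoxicity readout relative to DMSO.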
# [4] = ACEA_ER_AUC_viability: ACEA Biosciences xCELLigence Real-Time Cell Analysis on Estrogen Receptor Agonism for Viability (AID 2283782);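 note: hit means loss of impedance signal meaning reduced cell growth or viability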
# Summary of the method: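 T-47D; phenol red-free RPMI1640 + 10% CS-FBS; 8 conc., 1:4 serial, max 100 uM final, ≤0.5% DMSO; n = 2; continuous exposure; impedance monitored to 80 h post-dose; AUC vs DMSO.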
# [5] = STM_H9_NormalizedViability: Cytotoxicity Assessment at 120 hours in the Stemina devTOX quickPredict H9 human embryonic stem cell (hESC)-based Assay (AID 2283784)
# Summary of the method: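 Chemicals are tested blinded on H9 human embryonic stem cells in the pluripotent state, with medium exchanged daily. After background correction, fluorescence from CellTiter-Fluor is scaled against 0.1% DMSO wells, and decreases are scored.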
# AR (gene 367) [6] = molecular target: AR (gene 367) (UniProt P10275); assay: ACEA_AR_antagonist_80hr: ACEA Biosciences xCELLigence Real-Time Cell Analysis on Androgen Receptor Antagonism for Proliferation (AID 2283787);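 note: 22Rv1 human prostate cancer cells with growth followed by electrical impedance; hits lower the impedance growth signal relative to DMSO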
# Summary of the method: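 Growth-kinetic antagonist readout in 22Rv1 cells, taken 80 h after continuous compound exposure. Activity fitted as signal loss relative to DMSO negative control.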
# AR (gene 367) [7] = molecular target: AR (gene 367) (UniProt P10275); assay: ACEA_AR_agonist_80hr: ACEA Biosciences xCELLigence Real-Time Cell Analysis on Androgen Receptor Agonism for Proliferation (AID 2283783);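 note: hits increase impedance growth signal above DMSO baseline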
# Summary of the method: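 Androgen-driven proliferation in 22Rv1 cells is tracked as electrical impedance, taken 80 h after continuous exposure to compound (eight concentrations, 1:4 steps, maximum 100 uM final). Activity is fitted in the positive direction with DMSO as baseline.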
# [8] = ArunA_NOG_NucleusCount: ArunA Biomedical's Neurite Outgrowth (NOG) Assay for Nucleus Count (AID 2283756)
# Summary of the method: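 Human H9-derived differentiated neurons were exposed for 48 h right after seeding. Hoechst-stained nuclei gated by size and intensity were counted by automated high-content imaging as viable neurons. Loss of signal vs DMSO.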
# [9] = ArunA_NOG_NeuriteLength: ArunA Biomedical's Neurite Outgrowth (NOG) Assay for Neurite Length (AID 2283757)
# Summary of the method: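 Differentiated human H9-derived neurons were exposed for 48 h from seeding, then stained with Hoechst and βIII-tubulin. Automated high-content imaging gave total neurite length per valid neuron, counting processes >10 um. Loss of signal was scored versus DMSO.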
# [10] = ArunA_NOG_NeuritesPerNeuron: ArunA Biomedical's Neurite Outgrowth (NOG) Assay for Neurites Per Neuron (AID 2283758)
# Summary of the method: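 Differentiated human H9-derived neurons exposed to chemicals for 48 h from seeding, then stained with Hoechst and βIII-tubulin/DyLight 488. Automated imaging counted neurites (processes >10 um) per valid neuron; loss of signal versus DMSO scored.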
# [11] = ArunA_NOG_BranchPointsPerNeurite: ArunA Biomedical's Neurite Outgrowth (NOG) Assay for Branch Points Per Neurite (AID 2283759)
# Summary of the method: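 Automated image analysis traced neurites (processes >10 um) from valid cell bodies after Hoechst and βIII-tubulin staining. hNN cells from H9 embryonic stem cells, 48 h exposure. Fitted bidirectionally against DMSO.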
# Sequence of Luciferin 4-monooxygenase (Photinus pyralis) (P08659 whole entry, looked up): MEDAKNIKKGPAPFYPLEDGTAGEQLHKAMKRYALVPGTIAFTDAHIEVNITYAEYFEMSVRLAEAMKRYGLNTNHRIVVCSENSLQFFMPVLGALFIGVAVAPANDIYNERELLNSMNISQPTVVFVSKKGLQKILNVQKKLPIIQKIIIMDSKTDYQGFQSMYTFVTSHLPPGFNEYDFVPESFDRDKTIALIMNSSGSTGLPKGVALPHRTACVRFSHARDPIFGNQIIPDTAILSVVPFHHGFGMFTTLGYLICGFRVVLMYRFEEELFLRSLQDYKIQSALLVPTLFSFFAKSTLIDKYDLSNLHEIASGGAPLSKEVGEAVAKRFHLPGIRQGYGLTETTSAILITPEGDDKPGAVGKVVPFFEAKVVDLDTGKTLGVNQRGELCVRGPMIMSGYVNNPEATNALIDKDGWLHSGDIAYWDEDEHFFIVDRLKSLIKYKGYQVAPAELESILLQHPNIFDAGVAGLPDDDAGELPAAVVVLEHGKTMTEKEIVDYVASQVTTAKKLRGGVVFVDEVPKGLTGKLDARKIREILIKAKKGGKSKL
# Sequence of AR (gene 367) (P10275 whole entry, looked up): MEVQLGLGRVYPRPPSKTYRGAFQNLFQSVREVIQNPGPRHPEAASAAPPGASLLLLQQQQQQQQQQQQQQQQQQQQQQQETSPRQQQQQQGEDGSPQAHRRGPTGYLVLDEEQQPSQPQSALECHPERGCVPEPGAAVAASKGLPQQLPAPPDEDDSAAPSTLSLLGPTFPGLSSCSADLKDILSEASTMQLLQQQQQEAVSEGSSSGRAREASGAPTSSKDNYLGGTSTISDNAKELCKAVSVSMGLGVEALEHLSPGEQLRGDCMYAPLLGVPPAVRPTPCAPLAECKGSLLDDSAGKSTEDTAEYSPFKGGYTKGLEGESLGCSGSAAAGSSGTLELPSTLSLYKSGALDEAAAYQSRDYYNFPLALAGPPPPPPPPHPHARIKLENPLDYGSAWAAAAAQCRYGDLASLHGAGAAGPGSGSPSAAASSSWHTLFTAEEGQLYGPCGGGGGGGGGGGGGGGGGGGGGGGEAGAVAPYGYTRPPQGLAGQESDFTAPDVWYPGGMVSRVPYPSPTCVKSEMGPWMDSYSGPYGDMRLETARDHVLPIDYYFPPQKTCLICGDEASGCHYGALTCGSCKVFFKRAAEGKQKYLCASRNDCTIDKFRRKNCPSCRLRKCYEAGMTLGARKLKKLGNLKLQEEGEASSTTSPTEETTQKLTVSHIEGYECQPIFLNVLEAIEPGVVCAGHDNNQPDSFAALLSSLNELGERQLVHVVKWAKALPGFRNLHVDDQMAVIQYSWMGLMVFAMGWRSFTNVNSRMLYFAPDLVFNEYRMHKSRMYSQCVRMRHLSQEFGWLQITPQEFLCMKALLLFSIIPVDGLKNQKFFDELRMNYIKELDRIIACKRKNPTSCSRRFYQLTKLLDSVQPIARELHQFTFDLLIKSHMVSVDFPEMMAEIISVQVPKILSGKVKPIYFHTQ
structure (smiles),measurement,setting,value
CC(C)(O)c1coc(S(=O)(=O)NC(=O)Nc2c3c(cc4c2CCC4)CCC3)c1,outcome,[1],inactive
same,outcome,[2],inactive
same,outcome,[3],inactive
same,outcome,[4],inactive
CC(C)=CCCC(C)=CC=O,outcome,[1],inactive
same,outcome,[2],inactive
same,outcome,[3],inactive
same,outcome,[5],inactive
CC(C)=CCCC(C)CCO (stereo not drawn),outcome,[1],inactive
same,outcome,[2],inactive
same,outcome,[3],inactive
same,outcome,[4],inactive
same,outcome,AR (gene 367) [6],inactive
O=C(CCCCCCCCc1cccnc1)N1CCC(C=C(c2ccccc2)c2ccccc2)CC1,outcome,[1],inactive
same,AC50,[2],11.4 µM (active)
same,AC50,[3],12.1 µM (active)
same,outcome,AR (gene 367) [7],inactive
same,AC50,AR (gene 367) [6],7.53 µM (active)
CC(C)c1cccc(C(C)C)c1N1C(=O)c2ccc(O)cc2C1=O,outcome,[8],inactive
same,AC50,[9],13.3 µM (active)
same,outcome,[9],inactive
same,AC50,[10],5 µM (active) and 13.3 µM (active)
same,outcome,[11],inactive
same,AC50,[2],19.4 µM (active)
same,AC50,[3],17.6 µM (active)
same,AC50,[4],80.3 µM (active)
same,AC50,[5],20.6 µM (active)
CCC(C)(C)C(=O)O[C@H]1C[C@@H](C)C=C2C=C[C@H](C)[C@H](CC[C@@H]3C[C@@H](O)CC(=O)O3)[C@H]21,outcome,[1],inactive
same,AC50,[2],29.9 µM (active)
same,AC50,[3],32.1 µM (active)
same,AC50,[4],30.5 µM (active)
same,outcome,[5],inactive
CCn1nc(Cc2ccccc2)cc1C1CCN(C[C@H]2C[C@H](N(C)[C@@H](C(=O)O)C(C)C)C[C@@H]2c2cccc(F)c2)CC1,outcome,[1],inactive
same,AC50,[2],36 µM (active)
same,AC50,[3],45 µM (active)
same,AC50,[4],7.91 µM (active)
C=CC(=C)CCC=C(C)C,outcome,[2],inactive
same,outcome,[3],inactive
same,outcome,[4],inactive
COC(=O)CC(=O)OC,outcome,[2],inactive
same,outcome,[3],inactive
same,outcome,[4],inactive
C1=CCCC=CCCC=CCC1,outcome,[2],inactive
same,outcome,[3],inactive
same,outcome,[4],inactive
O=C1OC(=O)C2C3C=CC(C3)C12 (stereo not drawn),outcome,[2],inactive
same,outcome,[3],inactive
CC(O)CN(CCN(CC(C)O)CC(C)O)CC(C)O (stereo not drawn),outcome,[2],inactive
same,outcome,[3],inactive
CN(C)c1ccc(N=NS(=O)(=O)O)cc1,outcome,[1],inactive
same,outcome,[4],inactive
same,AC50,AR (gene 367) [7],10.7 µM (active)
same,AC50,[5],21.1 µM (active)
